Bioassay records: PubChem BioAssay, Sanford-Burnham Center for Chemical Genomics
Hits are enriched below; roughly 2.5% of the tested compounds scored in any of these assays.
Cardio protect: protects H9c2 cardiomyocytes from peroxide injury; H2O2 injury protection, ATPLite, 2 h; protection from H2O2 cell death, % at 20 µM; 360,000 tested, 0.63% active; AID 588492;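 active means compounds giving at least 50% protection of heart cells from peroxide-induced death in the single-dose screen, raw or plate-pattern-corrected value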;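 further: 0% = DMSO wells with peroxide and 100% = DMSO wells without peroxide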
CRFBP-R2 block: antagonists of CRF-binding protein/CRF-R2 receptor complex; HEK293 CRF-R2/CRF-BP, CRF-induced calcium fluorescence; inhibition, % at 11.8 µM; 350,000 tested, 0.59% active;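 active means inhibition of the ligand-induced calcium signal above about 50% at the single tested concentration, limit read from the data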
H9c2 TAG inh: reduces triacylglycerol accumulation in H9c2 cells | Nile Red lipid (TAG) fluorescence; cells loaded with 200 µM oleic acid | inhibition, % at 12.5 µM | 230,000 tested, 0.66% active | AID 651582;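 active means pattern-corrected inhibition of lipid staining of at least 50% with the nuclear-stain viability signal not falling by more than 50%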;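 further: 0% = DMSO wells and 100% = triacsin C control wells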
SKN-1 inh: C. elegans SKN-1 inhibition | C. elegans VP596 Pgst-4::GFP/RFP ratio, acrylamide-induced, 24 h | inhibition, % at 21.8 µM | 360,000 tested, 0.49% active;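 active means interference check ratio from 0.5 to 1.5 plus GFP to RFP signal ratio inhibition reaching or exceeding a fixed threshold, cut at about 30% in these data, passing the limit was not always enough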
CRFR2-BP ag: CRF-BP/CRF-R2 complex agonism. 350,000 tested, 0.46% active. activation, % at 13.2 µM. AID 588473. HEK293 CRF-R2/CRF-BP, calcium dye fluorescence (FLIPR); percent of saturating CRF peptide response;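 active means activation of at least 50%, plus an integration ratio under a set limit after plate pattern correction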;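 further: plate controls were neutral control wells without compound for no effect and CRF at EC100 for full effect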
iPSC survival up: hiPSC single-cell survival enhancement; 360,000 tested, 0.044% active; AID 602274; ATPlite luminescence; 100% = ROCK inhibitor wells, 0% = DMSO; survival enhancement, % at 20 µM; in the data active means survival enhancement above about 18%;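 further: cells exposed to compounds for 16 hours before the ATP read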
An asterisk follows results filed as active.

Results for O=C(CCc1nc2ccccc2c(=O)[nH]1)N1CCN(S(=O)(=O)c2cccc([N+](=O)[O-])c2)CC1 ?
Cardio protect: 70*; CRFBP-R2 block: 10; H9c2 TAG inh: -4; SKN-1 inh: 7; CRFR2-BP ag: 0; iPSC survival up: 0

How did O=c1ccc(-c2nc3ccccc3n2C(CCc2ccccc2)c2nc3ccccc3[nH]2)c[nH]1 (stereo not drawn) do in these assays?
SKN-1 inh: 4

What do the screens show for `O=C(COC(=O)c1cccc2c1C(=O)c1ccccc1C2=O)NC1CCCCC1`?
Cardio protect: 58*; CRFBP-R2 block: -8; H9c2 TAG inh: 12; SKN-1 inh: -5; CRFR2-BP ag: 0; iPSC survival up: -1

Results for COc1ccc(/C=C/c2c([N+](=O)[O-])c(=O)n(C)c(=O)n2C)cc1O ?
Cardio protect: 12; CRFBP-R2 block: 52*; SKN-1 inh: 2; CRFR2-BP ag: 1; iPSC survival up: -1

How did COc1ccc(/C=C2\CN(Cc3ccccc3)C/C(=C\c3ccc(OC)c(O)c3)C2=O)cc1O do in these assays?
Cardio protect: 61*; CRFBP-R2 block: -5; SKN-1 inh: 8; CRFR2-BP ag: 1; iPSC survival up: -1

Results for Cc1ncoc1C(=O)N1CCCC(N2CCN(c3ccccc3F)CC2)C1 (stereo not drawn) ?
Cardio protect: -4; CRFBP-R2 block: -2; SKN-1 inh: 17; CRFR2-BP ag: 2; iPSC survival up: 0

What do the screens show for `O=C(Nc1ccc(-c2cn3ccsc3n2)cc1)C1COc2ccccc2O1` (stereo not drawn)?
Cardio protect: 11; CRFBP-R2 block: -23; H9c2 TAG inh: -11; SKN-1 inh: 36*; CRFR2-BP ag: 0; iPSC survival up: -3

What do the screens show for `CC1Nc2ncnc(N3CCN(c4ccccc4)CC3)c2N(Cc2ccc(Cl)cc2)C1=O` (stereo not drawn)?
Cardio protect: 61*; CRFBP-R2 block: -12; H9c2 TAG inh: 13; SKN-1 inh: 8; CRFR2-BP ag: 0; iPSC survival up: 0

Results for COC(=O)/C=c1/s/c(=C(\C#N)C(=O)NCc2ccco2)n(-c2ccccc2)c1=O ?
Cardio protect: 12; CRFBP-R2 block: 78*; H9c2 TAG inh: -44; SKN-1 inh: -9; CRFR2-BP ag: 7; iPSC survival up: -1

Results for CCS(=O)(=O)Nc1cccc(-c2nc3cccnc3s2)c1 ?
Cardio protect: 2; CRFBP-R2 block: -13; H9c2 TAG inh: -5; SKN-1 inh: 14; CRFR2-BP ag: -1; iPSC survival up: 0

Results for COC(=O)c1ccccc1NC(=O)c1nc2nc(C)cc(C)n2n1 ?
Cardio protect: 61*; CRFBP-R2 block: -3; H9c2 TAG inh: 20; SKN-1 inh: -12; CRFR2-BP ag: 2; iPSC survival up: 6

How did CN1C(=S)N(c2cccnc2)C(=O)/C1=C\c1ccc(N(C)C)cc1 do in these assays?
Cardio protect: -14; CRFBP-R2 block: -32; H9c2 TAG inh: -9; SKN-1 inh: 31; CRFR2-BP ag: 37; iPSC survival up: 0

What do the screens show for `Cc1[nH]c2ccccc2c1C(=O)CSc1ccc(Cl)cc1`?
Cardio protect: -10; CRFBP-R2 block: -8; H9c2 TAG inh: -37; SKN-1 inh: -2; CRFR2-BP ag: -2; iPSC survival up: 0

Results for Oc1ccc2ccccc2c1CN1CCCCC1 ?
Cardio protect: -3; CRFBP-R2 block: 17; H9c2 TAG inh: -7; SKN-1 inh: 13; CRFR2-BP ag: 109*; iPSC survival up: -2

Results for CC(C)CNC(=O)C1(C)CCCCCN1Cc1ccccc1-c1ccccc1 (stereo not drawn) ?
Cardio protect: -12; H9c2 TAG inh: -7; SKN-1 inh: 5; iPSC survival up: -2

What do the screens show for `CCn1c(SCC(=O)N2CCN(c3ccccc3)CC2)nc2c(c1=O)SC(C)C2` (stereo not drawn)?
Cardio protect: 58*; CRFBP-R2 block: 21; H9c2 TAG inh: -2; SKN-1 inh: 1; CRFR2-BP ag: -2; iPSC survival up: 0

How did CC1=NN(c2ccccc2)C(=O)/C1=C/C=C/C=C/N(C)C do in these assays?
Cardio protect: 3; CRFBP-R2 block: 9; H9c2 TAG inh: -14; SKN-1 inh: 66*; CRFR2-BP ag: -1; iPSC survival up: -2

What do the screens show for `Cc1ccccc1-c1cnc(C(O)c2ccc(C(C)(C)C)cc2)[nH]1` (stereo not drawn)?
Cardio protect: -2; H9c2 TAG inh: -13; SKN-1 inh: 3; iPSC survival up: 0

How did COC(=O)c1ccc(NC(=O)COc2ccc(S(=O)(=O)N3CCCCC3)cc2)cc1 do in these assays?
Cardio protect: -8; CRFBP-R2 block: -14; SKN-1 inh: 0; CRFR2-BP ag: 1; iPSC survival up: -1

What do the screens show for `Cc1ccccc1C(=O)Nc1cc(C(F)(F)F)ccc1-n1cncn1`?
Cardio protect: -3; CRFBP-R2 block: -4; H9c2 TAG inh: 14; SKN-1 inh: -12; CRFR2-BP ag: -1; iPSC survival up: 0

Results for COc1cccc(CN(C)C(=O)C(Cc2ccccc2)NC(=O)c2ccccc2)c1OC (stereo not drawn) ?
Cardio protect: 57*; CRFBP-R2 block: -8; H9c2 TAG inh: 8; SKN-1 inh: 6; CRFR2-BP ag: -1; iPSC survival up: 0

Results for COc1ccccc1-c1cnc(C(O)c2ccc(CN3CCCCC3)cc2)[nH]1 (stereo not drawn) ?
Cardio protect: 5; H9c2 TAG inh: 9; SKN-1 inh: -1; iPSC survival up: 1

Results for CCN1CCN(C2=CC3=CC(=C(C#N)C#N)CCC3CC2)CC1 (stereo not drawn) ?
Cardio protect: 16; CRFBP-R2 block: inactive; H9c2 TAG inh: -295; SKN-1 inh: -116; CRFR2-BP ag: 500*; iPSC survival up: 0

Results for CC(C)c1ccc(C(O)P(=O)(OC2CCCCC2)OC2CCCCC2)cc1 (stereo not drawn) ?
Cardio protect: 9; CRFBP-R2 block: -94; H9c2 TAG inh: -9; SKN-1 inh: 7; CRFR2-BP ag: 11; iPSC survival up: 0

What do the screens show for `O=c1oc2ccccc2cc1-c1nnc(-c2cccc(Br)c2)o1`?
Cardio protect: 4; CRFBP-R2 block: 22; H9c2 TAG inh: -20; SKN-1 inh: -45; CRFR2-BP ag: 0; iPSC survival up: 0

What do the screens show for `COc1ccc(CC(=O)O/N=C(\N)c2cccc([N+](=O)[O-])c2)cc1`?
Cardio protect: -6; CRFBP-R2 block: 67*; SKN-1 inh: 1; CRFR2-BP ag: -3; iPSC survival up: 0

What do the screens show for `COc1ccc(NC(=O)c2ccccc2NC(=O)c2ccco2)c(OC)c1`?
Cardio protect: 8; CRFBP-R2 block: -7; SKN-1 inh: -8; CRFR2-BP ag: -2; iPSC survival up: -1

How did Cc1nn(-c2ccccc2)c(Cl)c1/C=N/NC(N)=O do in these assays?
Cardio protect: 3; CRFBP-R2 block: 24; H9c2 TAG inh: 4; SKN-1 inh: -1; CRFR2-BP ag: 1; iPSC survival up: 0
